Results taken from PubChem BioAssay (EPA / NIEHS).
The source made the active and inactive calls. Rule for the calls: active = hit-call score of the fitted dose curve at least 0.9, where 1 is the maximum; inactive = score below 0.9.

Tests used:
[1] = read-out: Transforming growth factor beta 1 (TGFb1), TGFB1 (gene 7040); test: BSK_KF3CT_TGFb1: BioMAP Diversity Plus: KF3CT Assay for Transforming growth factor beta 1 (TGFb1) Biomarker Activity (AID 2283072); conditions: primary human keratinocytes with fibroblasts; actives raise or lower the signal
Procedure, shortened: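 Primary human skin cells (keratinocytes, foreskin fibroblasts) were co-cultured, exposed to test chemical and sampled at 24 h. TGF-b1 levels were measured by ELISA and fitted bidirectionally relative to DMSO.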

[2] = read-out: C-C motif chemokine 2 (Homo sapiens) (UniProt P13500); test: BSK_KF3CT_MCP1: BioMAP Diversity Plus: KF3CT Assay for Monocyte Chemoattractant Protein 1 (MCP1/CCL2) Biomarker Activity (AID 2283073); conditions: primary human keratinocytes with fibroblasts; actives raise or lower the signal
Procedure, shortened: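 ELISA read-out of MCP-1, 24 h post-dose, in primary human skin keratinocytes co-cultured with fibroblasts. Parallel SRB staining monitors cytotoxicity; changes fitted both directions relative to DMSO.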

[3] = read-out: Matrix Metallopeptidase 9 (MMP9), MMP9 (gene 4318); test: BSK_KF3CT_MMP9: BioMAP Diversity Plus: KF3CT Assay for Matrix Metallopeptidase 9 (MMP9) Biomarker Activity (AID 2283074); conditions: primary human keratinocytes with fibroblasts; actives raise or lower the signal
Procedure, shortened: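 Human keratinocyte/foreskin fibroblast co-culture; compound added; 24 h; MMP-9 by ELISA; bidirectional fit vs DMSO baseline.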

[4] = read-out: urokinase plasminogen activator (uPA), PLAU (gene 5328); test: BSK_KF3CT_uPA: BioMAP Diversity Plus: KF3CT Assay for urokinase plasminogen activator (uPA) Biomarker Activity (AID 2283075); conditions: primary human keratinocytes with fibroblasts; actives raise or lower the signal
Procedure, shortened: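 ELISA readout of uPA, analyzed for signal gain or loss relative to DMSO, from a human primary keratinocyte–foreskin fibroblast co-culture measured 24 h after chemical treatment.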

CD40, CD40 (gene 958) [5] = test: BSK_LPS_CD40: BioMAP Diversity Plus: LPS Assay for CD40 Biomarker Activity (AID 2283076); conditions: primary human HUVEC with PBMC; actives raise or lower the signal
Procedure, shortened: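 In the LPS system of human endothelial cells with peripheral blood mononuclear cells, CD40 levels were read by ELISA 24 h post-treatment. Signal changes in either direction were fitted against the DMSO baseline, with parallel SRB protein staining.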

[6] = read-out: E-selectin (Homo sapiens) (UniProt P16581); test: BSK_LPS_Eselectin: BioMAP Diversity Plus: LPS Assay for Eselectin Biomarker Activity (AID 2283077); conditions: primary human HUVEC with PBMC; actives raise or lower the signal
Procedure, shortened: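 E-selectin ELISA on LPS-stimulated endothelial cell/PBMC co-cultures, read 24 h post-treatment; gains and losses fitted against DMSO. Parallel SRB staining (0.1% SRB after 10% TCA fixation, 560 nm) flags overt cytotoxicity.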

[7] = read-out: Interleukin-8 (IL8), CXCL8 (gene 3576); test: BSK_LPS_IL8: BioMAP Diversity Plus: LPS Assay for Interleukin-8 (IL8) Biomarker Activity (AID 2283078); conditions: primary human HUVEC with PBMC; actives raise or lower the signal
Procedure, shortened: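 ELISA read-out of IL-8 after 24 h chemical treatment of LPS-activated endothelial/PBMC human primary co-cultures. Changes either up or down relative to DMSO; overt cytotoxicity checked by sulforhodamine B staining in parallel wells.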

[8] = BSK_LPS_SRB: Viability Assessment in the BioMAP Diversity Plus: LPS Assay (AID 2283079); conditions: primary human HUVEC with PBMC;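 note: total protein by sulforhodamine B absorbance as a cytotoxicity measure; measured one day after compound addition; fitted in both directions against DMSO so loss or gain of signal counts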
Procedure, shortened: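 SRB viability endpoint: cells fixed with 10% TCA, stained with 0.1% SRB, read at 560 nm, 24 h post-dose. HUVEC/PBMC co-culture; signal change in either direction scored relative to DMSO.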

[9] = read-out: Interleukin-1 alpha (IL1a), IL1A (gene 3552); test: BSK_LPS_IL1a: BioMAP Diversity Plus: LPS Assay for Interleukin-1 alpha (IL1a) Biomarker Activity (AID 2283080); conditions: primary human HUVEC with PBMC; actives raise or lower the signal
Procedure, shortened: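 Readout is IL-1a level by ELISA, 24 h post-dose, fitted as gain or loss relative to DMSO. System: LPS-activated human primary co-culture of vascular endothelium and peripheral blood mononuclear cells, with parallel SRB total-protein cytotoxicity.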

[10] = read-out: Monocyte Chemoattractant Protein-1 (MCP1), CCL2 (gene 6347); test: BSK_LPS_MCP1: BioMAP Diversity Plus: LPS Assay for Monocyte Chemoattractant Protein-1 (MCP1) Biomarker Activity (AID 2283081); conditions: primary human HUVEC with PBMC; actives raise or lower the signal
Procedure, shortened: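 Secreted MCP-1 read by ELISA at 24 h post-dosing in an LPS-activated co-culture of endothelial cells with peripheral blood mononuclear cells. Fits run in both directions, DMSO as baseline; parallel SRB staining tracks overt cytotoxicity.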

[11] = BSK_LPS_PGE2: BioMAP Diversity Plus: LPS Assay for Prostaglandin E2 (PGE2) Biomarker Activity (AID 2283082); conditions: primary human HUVEC with PBMC; actives raise or lower the signal
Procedure, shortened: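 LPS-activated HUVEC/PBMC co-culture; cmpd dosed, 24 h; PGE2 by ELISA; bidirectional fit vs DMSO; SRB (0.1%, TCA-fixed, 560 nm) in parallel plates for overt cytotox.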

[12] = read-out: Macrophage colony-stimulating factor (MCSF), CSF1 (gene 1435); test: BSK_LPS_MCSF: BioMAP Diversity Plus: LPS Assay for Macrophage colony-stimulating factor (MCSF) Biomarker Activity (AID 2283083); conditions: primary human HUVEC with PBMC; actives raise or lower the signal
Procedure, shortened: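 Bidirectional fitting against DMSO was applied to M-CSF levels read by ELISA at 24 h post-dose. The system pairs human umbilical vein endothelium with peripheral blood mononuclear cells; parallel SRB staining tracked cytotoxicity.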

[13] = read-out: Tissue Factor, F3 (gene 2152); test: BSK_LPS_TissueFactor: BioMAP Diversity Plus: LPS Assay for Tissue Factor Biomarker Activity (AID 2283084); conditions: primary human HUVEC with PBMC; actives raise or lower the signal
Procedure, shortened: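 Compound was added to an endothelial cell/PBMC co-culture, and after 24 h tissue factor (CD142) was read by ELISA. Gain or loss of signal was fitted against a DMSO baseline, and parallel SRB staining (560 nm) tracked overt cytotoxicity.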

[14] = read-out: Tumor necrosis factor (Homo sapiens) (UniProt P01375); test: BSK_LPS_TNFa: BioMAP Diversity Plus: LPS Assay for Tumour Necrosis Factor alpha (TNFa) Biomarker Activity (AID 2283085); conditions: primary human HUVEC with PBMC; actives raise or lower the signal
Procedure, shortened: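 Read-out is ELISA of TNFa in primary human endothelial cell–PBMC co-cultures at 24 h after compound. Activity in either direction was fitted against DMSO.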

[15] = read-out: Vascular cell adhesion molecule 1 (VCAM1), VCAM1 (gene 7412); test: BSK_LPS_VCAM1: BioMAP Diversity Plus: LPS Assay for Vascular cell adhesion molecule 1 (VCAM1) Biomarker Activity (AID 2283086); conditions: primary human HUVEC with PBMC; actives raise or lower the signal
Procedure, shortened: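 HUVEC + PBMC co-culture, LPS system; compound 24 h; VCAM-1 by ELISA; bidirectional fit vs DMSO control; parallel SRB (0.1%, TCA-fixed, 560 nm) for cytotoxicity.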

CD38, CD38 (gene 952) = test: BSK_SAg_CD38: BioMAP Diversity Plus: SAg Assay for CD38 Biomarker Activity (AID 2283087); conditions: primary human HUVEC with PBMC; actives raise or lower the signal
Procedure, shortened: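 Human HUVEC plus PBMC co-culture stimulated with superantigen; CD38 measured by ELISA 24 h after chemical dosing. Fluorescence read-out, bidirectional fit against DMSO; cytotoxicity tracked in parallel by SRB and Alamar Blue.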

CD40, CD40 (gene 958) [16] = test: BSK_SAg_CD40: BioMAP Diversity Plus: SAg Assay for CD40 Biomarker Activity (AID 2283088); conditions: primary human HUVEC with PBMC; actives raise or lower the signal
Procedure, shortened: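 CD40 is measured by fluorescence ELISA in an endothelial/PBMC primary human co-culture at 24 h post-dose. Fitting is bidirectional, DMSO baseline. Parallel SRB staining (560 nm) flags cytotoxicity.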

CD69, CD69 (gene 969) = test: BSK_SAg_CD69: BioMAP Diversity Plus: SAg Assay for CD69 Biomarker Activity (AID 2283089); conditions: primary human HUVEC with PBMC; actives raise or lower the signal
Procedure, shortened: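 Primary human vascular co-culture (umbilical vein endothelium with peripheral blood mononuclear cells) exposed to test chemical for 24 h. CD69 levels quantified by fluorescence ELISA; DMSO served as negative control for bidirectional fitting.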

[17] = read-out: E-selectin (Homo sapiens) (UniProt P16581); test: BSK_SAg_Eselectin: BioMAP Diversity Plus: SAg Assay for Eselectin Biomarker Activity (AID 2283091); conditions: primary human HUVEC with PBMC; actives raise or lower the signal
Procedure, shortened: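 Cell-surface E-selectin is read by ELISA at 24 h in the SAg co-culture of HUVEC and PBMC. Curves are fitted in both directions relative to DMSO. Parallel SRB total-protein staining tracks overt toxicity.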

Measured: outcome

Sequence of E-selectin (Homo sapiens) (P16581 whole entry, looked up): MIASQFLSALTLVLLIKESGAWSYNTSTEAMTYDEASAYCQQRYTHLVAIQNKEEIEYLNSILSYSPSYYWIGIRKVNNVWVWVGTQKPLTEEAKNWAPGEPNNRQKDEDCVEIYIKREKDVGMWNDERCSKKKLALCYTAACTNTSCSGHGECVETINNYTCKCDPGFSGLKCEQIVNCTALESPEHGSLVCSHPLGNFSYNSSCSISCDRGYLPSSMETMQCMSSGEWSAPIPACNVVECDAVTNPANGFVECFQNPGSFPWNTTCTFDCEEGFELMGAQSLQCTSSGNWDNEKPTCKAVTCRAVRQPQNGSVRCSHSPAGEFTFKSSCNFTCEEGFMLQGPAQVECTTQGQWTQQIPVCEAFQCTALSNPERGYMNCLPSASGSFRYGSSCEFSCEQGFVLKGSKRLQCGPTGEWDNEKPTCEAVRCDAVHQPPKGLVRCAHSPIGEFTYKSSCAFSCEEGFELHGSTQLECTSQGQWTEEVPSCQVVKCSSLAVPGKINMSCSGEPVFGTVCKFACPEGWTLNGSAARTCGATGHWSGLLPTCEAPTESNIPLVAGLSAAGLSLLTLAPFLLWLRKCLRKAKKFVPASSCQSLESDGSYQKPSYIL
Sequence of Tumor necrosis factor (Homo sapiens) (P01375 whole entry, looked up): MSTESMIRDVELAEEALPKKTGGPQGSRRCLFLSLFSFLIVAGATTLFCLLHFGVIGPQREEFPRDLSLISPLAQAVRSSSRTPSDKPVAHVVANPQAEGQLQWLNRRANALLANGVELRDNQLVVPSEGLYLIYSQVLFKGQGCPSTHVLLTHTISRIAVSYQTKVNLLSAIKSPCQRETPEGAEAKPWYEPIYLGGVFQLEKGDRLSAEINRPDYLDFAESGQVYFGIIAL

CCOC(=O)CN[C@@H](C(=O)N1CC[C@H]1C(=O)NCc1ccc(/C(N)=N/O)cc1)C1CCCCC1
inactive: all assays above

CCCCC=O
inactive: all assays above

CCCCCCCCCCCCCCC
inactive: all assays above
